# High-throughput results from PubChem BioAssay.
# A selection: hits, their analogues and other compounds. The true share with any hit is near 27%.
# CYP2C19 inh – inhibitors of human CYP2C19 | inhibition, % at 5 µM | P33261 | CYP2C19 Supersomes, luciferin-H EGE luminescence, 30 min | AID 778 | actives 21% (n = 96,000);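 active means CYP2C19 inhibition above a set limit at 5 µM in the primary screen, cut at about 50% in these data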;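 further: plate controls were negative control wells for no effect and 2.5 mM tranylcypromine positive control for full effect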
# Target sequence (P33261 whole entry, looked up): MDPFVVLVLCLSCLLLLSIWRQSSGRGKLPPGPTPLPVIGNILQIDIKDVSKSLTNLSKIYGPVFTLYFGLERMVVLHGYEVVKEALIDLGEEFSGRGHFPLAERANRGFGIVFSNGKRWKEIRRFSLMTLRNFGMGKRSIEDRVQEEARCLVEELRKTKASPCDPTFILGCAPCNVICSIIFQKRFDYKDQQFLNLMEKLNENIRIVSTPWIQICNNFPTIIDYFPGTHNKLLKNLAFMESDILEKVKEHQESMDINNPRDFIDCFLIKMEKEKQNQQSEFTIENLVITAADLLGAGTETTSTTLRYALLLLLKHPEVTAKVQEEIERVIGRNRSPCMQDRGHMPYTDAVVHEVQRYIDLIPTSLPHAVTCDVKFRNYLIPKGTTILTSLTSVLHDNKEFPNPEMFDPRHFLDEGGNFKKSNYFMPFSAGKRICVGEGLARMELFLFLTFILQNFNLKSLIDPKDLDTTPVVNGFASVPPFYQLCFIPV
# CYP2C9 activ – CYP2C9 (human) activation; P11712; recombinant CYP2C9, luciferin-H conversion, luminescence; active compounds read high; factor 1 = untreated enzyme, 0 = blocked; activation factor at 5 µM; actives 1.4% (n = 96,000); AID 1024;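 active means activation factor of 2 or more for CYP2C9 at a 5 µM dose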;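 further: 0 = sulfaphenazole-blocked wells and 1 = vehicle-only wells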
# CYP2C19 activ – cytochrome P450 2C19 (human) activation | P33261 | recombinant CYP2C19, luciferin-H EGE luminescence; active compounds read high; 0 = fully inhibited enzyme, 1 = untreated enzyme | activation factor at 5 µM | 96,000 tested, under 10 active;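 active means activation factor of at least 2 at 5 µM in the primary screen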;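 further: 0 = wells with 2.5 mM tranylcypromine and 1 = vehicle-only wells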
# EphB4 antag – antagonists of human EphB4-ephrin-B2 interaction; EphB4 LBD / TNYL-RAW-Alexa532 peptide, fluorescence polarization; actives 0.15% (n = 97,000); P54760; AID 720; inhibition, % at 7 µM;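 active means inhibition above the screen-wide mean inhibition plus 3 SD, cut at about 15% in these data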;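 further: 0% = DMSO wells and 100% = excess unlabeled TNYL-RAW peptide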
# CYP2C9 inhib – inhibitors of human CYP2C9 | CYP2C9 Supersomes, luciferin-H conversion, luminescence | inhibition, % at 5 µM | actives 20% (n = 96,000);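 active means blocking of liver enzyme CYP2C9 beyond about 50% at 5 µM, limit read from the data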
# * hit, by the source's call; nt = no result shown.
SMILES,CYP2C19 inh,CYP2C9 activ,CYP2C19 activ,EphB4 antag,CYP2C9 inhib
Cc1cccc(Cn2c(=O)n(-c3ccc(CC(=O)NCc4ccco4)cc3)c(=O)c3sccc32)c1,-15,1,1.2,1,-2
COC(=O)c1ccccc1NC(=O)Nc1cnccn1,-1,1.1,1,4,-6
COc1ccccc1-n1cnnc1SCC(=O)Nc1nc(C)c(Cl)cc1Cl,75*,0.8,0.3,4,21
Cc1cc(=O)c2ccccc2s1,28,1.1,0.7,3,-13
O=C(CN1CCCCC1)Nc1cccc2c1OCO2,17,0.9,0.8,3,6
Cc1ccc(S(=O)(=O)N2CCOCC2)c2nsnc12,19,1.5,0.8,-4,-54
CCCCOc1ccccc1C1NC(=O)NC(C)=C1C(=O)OCc1ccco1 (configuration not stated),61*,0.3,0.4,1,73*
Cc1ccc(Oc2nccc(-c3ccc(Cl)cc3)n2)cc1,53*,0.8,0.5,14,24
Cc1nccn1Cc1cccc2ccccc12,51*,0.7,0.5,7,27
CC(=O)Nc1nc(-c2ccccc2)nc(C)c1C(C)=O,-3,1,1,-5,-5
O=C(CCN1CCCCC1)Nc1cccc(Cl)c1,2,1.1,1,-3,-7
CC(NC(=O)c1ccc(Cl)s1)C1CCCO1 (configuration not stated),18,0.9,0.8,3,9
CCn1c(SCC(=O)N2c3ccccc3Sc3ccc(Cl)cc32)nc2c1c(=O)n(C)c(=O)n2C,nt,nt,nt,1,nt
COc1ccccc1N(CN1C(=O)c2ccccc2C1=O)C(=O)c1cccnc1,32,0.8,0.7,-11,22
CC(Nc1c([N+](=O)[O-])c(=O)oc2ccccc12)C(Cl)c1ccccc1 (configuration not stated),97*,0.7,0,-2,33
COc1ccc(S(=O)(=O)NCC(=O)N(CC(=O)NCC2CCCO2)c2c(C)cccc2C)cc1 (configuration not stated),20,0.3,0.8,-2,68*
COc1ccc(N2CCN(C(=O)CN=C3NS(=O)(=O)C(c4ccc(C)cc4)=C3C)CC2)cc1,14,0.5,0.9,nt,47
N#CC1=C(N)Oc2n[nH]c(-c3ccccc3)c2C1c1cccnc1 (configuration not stated),38,0.8,0.6,8,23
N#CCc1c(C#N)c(N)nc(N2CCN(Cc3ccc4c(c3)OCO4)CC2)c1C#N,0,0.5,1,0,54*
c1ccc(Oc2cccc(OCCCn3cncn3)c2)cc1,100*,0.1,0,4,94*
COC(=O)C(C)N(C(=O)c1cccc2ccccc12)c1c(C)cccc1C (configuration not stated),26,0.6,0.7,4,36
O=S(Cc1ccc(Cl)cc1)CC(O)(c1ccccc1)c1ccccc1 (configuration not stated),80*,0.6,0.2,-4,36
CC1(C)CC(=O)C(C=NCCN2CCN(C(=O)c3ccc(Br)cc3)CC2)=C(O)C1,nt,nt,nt,0,nt
O=S(=O)(NCc1ccc2c(c1)OCO2)c1cccc2cccnc12,64*,2.7*,0.4,-2,-170
Cn1nc(C(F)(F)F)c2cc(NC(=O)OCc3ccc(F)cc3)sc21,52*,2.5*,0.5,-2,-148
SMILES,CYP2C19 inh,CYP2C9 activ,CYP2C19 activ,EphB4 antag,CYP2C9 inhib
O=C(NCCO)c1ccc2[nH]c3ccccc3c2c1,91*,0.8,0.1,-1,16
COc1ccc(N=C2S/C(=C\c3cc(C)n(C)c3C)C(=O)N2C)cc1,51*,0.4,0.5,-8,55*
COc1ccc(C2=NOC(C(=O)N3CCN(c4ccccc4OC)CC3)C2)cc1 (configuration not stated),8,0.8,0.9,-7,22
COc1ccc(N2CCN(CC(=O)Nc3nc4c(s3)CC(C)CC4)CC2)cc1 (configuration not stated),43,0.4,0.6,-4,57*
Cc1ncc(CC(=O)n2cc(C(=O)c3cc(F)ccc3O)cn2)s1,-9,0.9,1.1,0,6
CC(C)NS(=O)(=O)c1ccc(OCC(=O)N(C)Cc2ccccc2)cc1,51*,0.7,0.5,2,34
COc1cc(-c2nc3cnccn3c2Nc2ccccc2)ccc1O,42,0.5,0.6,-3,51*
O=S(=O)(NCC1CCCO1)c1cc(Br)c(Br)s1 (configuration not stated),66*,2*,0.3,nt,-97
CCCCN(C)C(=O)CCCc1c[nH]c2ccccc12,nt,nt,nt,0,nt
Cc1ccc(C)c(N(CC(=O)NC2CCCC2)C(=O)c2oc(C(C)(C)C)cc2C)c1,26,0.7,0.7,1,26
c1ccc2c(c1)OC(CCCN1CCCCC1)c1ccccc1S2 (configuration not stated),nt,nt,nt,-3,nt
CCn1nc(NC(=O)c2ccccn2)c2cc3cccc(C)c3nc21,2,0.9,1,0,7
O=S(=O)(NCc1cn2ccsc2n1)c1ccc(Oc2ccccc2)cc1,69*,0.2,0.3,1,80*
CCNS(=O)(=O)c1ccc(OC)c(C)c1,24,2.7*,0.8,0,-174
CCCNC(=O)c1ccccc1NC(=O)Nc1ccccc1C,51*,0.8,0.5,-8,24
COc1ccc(NC(=O)Nc2cc(C)ccc2OC(F)F)c(OC)c1,33,0.7,0.7,-4,30
CCN1C(=O)C2(C(C#N)=C(N)Oc3n[nH]c(-c4ccccc4)c32)c2ccccc21 (configuration not stated),2,0.9,1,-4,13
COC(=O)c1ccccc1NC(=O)C1CCN(C(=O)c2ccc(OC)cc2)CC1,50*,0.7,0.5,10,30
CC12CC(NC(=O)N1CCc1ccccc1)c1cc(Cl)ccc1O2 (configuration not stated),nt,nt,nt,7,nt
CCCOc1ccccc1-n1sc2c(c1=S)-c1cc(OC)cc3c1N(C(=O)C3=O)C2(C)C,62*,0.2,0.4,-2,80*
Cc1ccc(N2C(=O)CSC2c2c(F)cccc2Cl)cc1 (configuration not stated),93*,0.4,0.1,3,58*
COc1cc(C2Nc3ccc4ncccc4c3C3=C2C(=O)CCC3)ccc1O (configuration not stated),91*,0.3,0.1,nt,66*
